Measured values published in PubChem BioAssay (NCATS).
Records with an inconclusive call do not appear. A number with no mark means an inactive call. Calls of active or inactive are those of the source. Calls follow the shape of the dose curve; as a rule, active = well fitted cell-killing curve with a large enough effect; inconclusive = small, poorly fitted or top-dose-only effect, or effect the other way; inactive = no such curve, though single readings can be large or run the other way.

assay: qHTS of pediatric cancer cell lines to identify multiple opportunities for drug repurposing: Confirmatory screen for Rh30 cells (AID 1347126); settings: Rh30 rhabdomyosarcoma cell viability; series mostly up to 45.9 µM; activity change, negative = cytotoxic: at the top concentration; also: nearly all actives have a fitted effect of over 55% in size; as to activity change, negative = cytotoxic: % is scaled to controls: 0 for no effect and ±100 for the full control effect
Outline: (§1)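 Viability after 48 h compound treatment at 37C, 500-1,000 cells/well, read as ATP luminescence with CellTiter-Glo. Primary screens used 11-point (MIPE, 0.78 nM-46 µM) or 8-point (NPC, 0.59 nM-46 µM) final concentrations; follow-up screens used 11-point dilutions.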
Potency is read from the fitted curve at half-maximal effect.

Question: Which Potency does the source give for `Cc1ccc(C(=O)Nc2ccc(CN3CCN(C)CC3)c(C(F)(F)F)c2)cc1C#Cc1cnc2cccnn12` here?
Answer: The Potency was 5.22 µM (active).

Question: With `Nc1cc(C(F)(F)F)c(-c2cc(N3CCOCC3)nc(N3CCOCC3)n2)cn1` as the molecule, how does the Potency read?
Answer: Its Potency is 4.14 µM (active).

Question: Which Potency does the source give for `O=C(Nc1ncc(-c2cc(C(F)F)nn2-c2c(Cl)cccc2Cl)s1)C1CC1` here?
Answer: Its Potency is 13.1 µM (active).

Question: Which “activity change, negative = cytotoxic” value does the source give for `CC(C)CC(=O)Nc1n[nH]c2c1CN(C(=O)C1CCN(C)CC1)C2(C)C` here?
Answer: The value was -9.39%.

Question: For `Nc1ccn([C@@H]2O[C@H](CO)[C@H](O)C2(F)F)c(=O)n1`, which Potency is on record?
Answer: The Potency was 5.85 µM (active).

Question: For `Cc1ccc2nc(NC(=O)CSc3nc4c(c(=O)n3-c3ccccc3)SCC4)sc2c1`, which “activity change, negative = cytotoxic” value is on record?
Answer: Its value is 17.8%.

Question: For `Cc1nc(N)ncc1-c1nc(N2CCOCC2)c2sc(C(C)(C)O)cc2n1`, which Potency is on record?
Answer: Its Potency is 0.737 µM (active).

Question: Which Potency does the source give for `Cc1cc(Nc2cc(N3CCN(C)CC3)nc(Sc3ccc(NC(=O)C4CC4)cc3)n2)n[nH]1` here?
Answer: The Potency was 5.85 µM (active).

Question: With `CN[C@H]1CCc2cc(OC)c(OC)c(OC)c2-c2ccc(OC)c(=O)cc21` as the molecule, how does the “activity change, negative = cytotoxic” value read?
Answer: Its value is 0%.

Question: For `COc1ccc(OC)c(-c2nnc3ccc(-c4ccc(OC)c(O[C@@H]5CCOC5)c4)nn23)c1`, which Potency is on record?
Answer: Its Potency is 4.14 µM (active).

assay: qHTS of pediatric cancer cell lines to identify multiple opportunities for drug repurposing: Confirmatory screen for Saos-2 cells (AID 1347127); settings: Saos-2 osteosarcoma cell viability; series mostly up to 45.9 µM; activity change, negative = cytotoxic: at the top concentration; also: nearly all actives have a fitted effect of over 60% in size;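 as to activity change, negative = cytotoxic: plate controls were DMSO for no effect and bortezomib for full effect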
Outline: as §1

Question: Which “activity change, negative = cytotoxic” value does the source give for `Cc1nc2ccc(CN(C)c3ccc(C(=O)N[C@@H](CCC(=O)O)C(=O)O)s3)cc2c(=O)[nH]1` here?
Answer: The value was -18.8%.

Question: Which Potency does the source give for `O=C(Nc1ncc(-c2cc(C(F)F)nn2-c2c(Cl)cccc2Cl)s1)C1CC1` here?
Answer: Its Potency is 0.465 µM (active).

Question: With `Cc1ccc2nc(NC(=O)CSc3nc4c(c(=O)n3-c3ccccc3)SCC4)sc2c1` as the molecule, how does the “activity change, negative = cytotoxic” value read?
Answer: Its value is 1.9%.

Question: For `Cc1nc(N)ncc1-c1nc(N2CCOCC2)c2sc(C(C)(C)O)cc2n1`, which Potency is on record?
Answer: Its Potency is 1.47 µM (active).

Question: Which Potency does the source give for `Cc1cc(Nc2cc(N3CCN(C)CC3)nc(Sc3ccc(NC(=O)C4CC4)cc3)n2)n[nH]1` here?
Answer: Its Potency is 16.5 µM (active).

assay: qHTS of pediatric cancer cell lines to identify multiple opportunities for drug repurposing: Confirmatory screen for OHS-50 cells (AID 1347128); settings: OHS-50 osteosarcoma cells viability; series mostly up to 45.9 µM; activity change, negative = cytotoxic: at the top concentration;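 also: compound exposure lasted 48 h at 37 degrees C; nearly all actives have a fitted effect of over 55% in size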; as to activity change, negative = cytotoxic: % is scaled to controls: 0 for no effect and ±100 for the full control effect
Outline: as §1

Question: For `Cc1nc2ccc(CN(C)c3ccc(C(=O)N[C@@H](CCC(=O)O)C(=O)O)s3)cc2c(=O)[nH]1`, which “activity change, negative = cytotoxic” value is on record?
Answer: The value was -10.3%.

Question: For `Cc1ccc(C(=O)Nc2ccc(CN3CCN(C)CC3)c(C(F)(F)F)c2)cc1C#Cc1cnc2cccnn12`, which “activity change, negative = cytotoxic” value is on record?
Answer: The value was -61.3%.

Question: Which Potency does the source give for `CC(C)CC(=O)Nc1n[nH]c2c1CN(C(=O)C1CCN(C)CC1)C2(C)C` here?
Answer: The Potency was 5.85 µM (active).

Question: With `Cc1nc(N)ncc1-c1nc(N2CCOCC2)c2sc(C(C)(C)O)cc2n1` as the molecule, how does the Potency read?
Answer: The Potency was 2.93 µM (active).

Question: With `Cc1cc(Nc2cc(N3CCN(C)CC3)nc(Sc3ccc(NC(=O)C4CC4)cc3)n2)n[nH]1` as the molecule, how does the Potency read?
Answer: Its Potency is 9.27 µM (active).

Question: With `COc1ccc(OC)c(-c2nnc3ccc(-c4ccc(OC)c(O[C@@H]5CCOC5)c4)nn23)c1` as the molecule, how does the Potency read?
Answer: The Potency was 6.57 µM (active).
